According to the supplement of paper PMC9950053:
Where a name gives a salt, the structure may show the parent alone.

What was measured:
Conditions in all cases: 10 µM; exposure time: 3 h pre-incubation + 3 h imaging
[1] = tested on: Danio rerio larvae (5 dpf); assay: startle (activity period 16 minus period 15, 20-s interval sound) minus DMSO control (percentage points); higher = stronger startle response than DMSO larvae
Summary of the method: (§1)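 Behavioural measures are expressed in percentage points as the treated group mean minus the control group mean. Groups held 48 larvae and the control held 844. Wild-type zebrafish larvae at 5 dpf received compounds at 10 µM final for 3 h before imaging and throughout 3 h of imaging at 28.5 °C, with frames every 6 s tracked by Z-LaP Tracker. Detections with probability below 0.5 and larvae moving less than 1% of the time were excluded.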

[2] = tested on: Danio rerio larvae (5 dpf); assay: excitability (activity period 17 minus period 16, 1-s interval sound) minus DMSO control (percentage points); higher = more acoustic excitability than DMSO larvae
Summary of the method: as §1

[3] = tested on: Danio rerio larvae (5 dpf); assay: combined optomotor response (time in upper well half, down vs up moving lines, periods 7-14) minus DMSO control (percentage points); higher = stronger optomotor response than DMSO larvae
[4] = tested on: Danio rerio larvae (5 dpf); assay: combined upward orientation toward moving lines (periods 7-14) minus DMSO control (percentage points); higher = more orientation with moving lines than DMSO larvae
Summary of the method: as §1

[5] = tested on: Danio rerio larvae (5 dpf); assay: 1-h baseline activity (% time moving, periods 1-6) minus DMSO control (percentage points); higher = more locomotor activity than DMSO larvae
Summary of the method: as §1

[6] = tested on: Danio rerio larvae (5 dpf); assay: habituation (activity change first vs second 5 min of 1-s interval sound, period 17) minus DMSO control (percentage points); higher = larger habituation measure than DMSO larvae
Summary of the method: as §1

`O=C(O)c1cc(/N=N/c2ccc(S(=O)(=O)Nc3ccccn3)cc2)ccc1O` [Sulfasalazine] gave a startle [1] of -1, an excitability [2] of 0.715 and a combined optomotor response [3] of 1.33.
`COc1cc2ncnc(Nc3ccc(F)c(Cl)c3)c2cc1OCCCN1CCOCC1` [Iressa] was tested, and the excitability [2] was 19.5, the “combined upward orientation toward moving lines” value [4] was -7.88 and the combined optomotor response [3] was 5.72.
In the case of `Cc1ccc(O)c([C@H](CCN(C(C)C)C(C)C)c2ccccc2)c1` [Tolterodine L-tartrate], the excitability [2] is reported as 4.8, the “combined upward orientation toward moving lines” value [4] is reported as 0.814 and the combined optomotor response [3] is reported as -1.96.
In the case of `Cc1c(-c2ccc(O)cc2)n(Cc2ccc(OCCN3CCCCCC3)cc2)c2ccc(O)cc12` [Bazedoxifene acetate], the 1-h baseline activity [5] is reported as -14.5, the startle [1] is reported as -3.07 and the combined optomotor response [3] is reported as -0.163.
For `CCCCC(=O)N(Cc1ccc(-c2ccccc2-c2nnn[nH]2)cc1)[C@H](C(=O)O)C(C)C` [Valsartan], the startle [1] was 0.232 and the combined optomotor response [3] was 7.07.
`CN1CCN2c3ncccc3Cc3ccccc3C2C1` (configuration not stated) [Mirtazapine] showed a 1-h baseline activity [5] of 11.7 and a startle [1] of -6.05.
In the case of `NC(=O)N1c2ccccc2C=Cc2ccccc21` [Carbamazepine], the “combined upward orientation toward moving lines” value [4] is reported as -1.82, the habituation [6] is reported as 2.97 and the combined optomotor response [3] is reported as 6.15.
In the case of `COc1c(C)c2c(c(O)c1C/C=C(\C)CCC(=O)O)C(=O)OC2` [Mycophenolic acid], the “combined upward orientation toward moving lines” value [4] is reported as -0.977, the habituation [6] is reported as 1.82 and the combined optomotor response [3] is reported as 7.6.
In the case of `Cc1cn([C@H]2C=C[C@@H](CO)O2)c(=O)[nH]c1=O` [Stavudine], the “combined upward orientation toward moving lines” value [4] is reported as -0.971 and the combined optomotor response [3] is reported as 7.54.
With `CC(C)c1nc(CN(C)C(=O)N[C@H](C(=O)N[C@@H](Cc2ccccc2)C[C@H](O)[C@H](Cc2ccccc2)NC(=O)OCc2cncs2)C(C)C)cs1` [Ritonavir] the “combined upward orientation toward moving lines” value [4] was -4.18 and the combined optomotor response [3] was 3.14.
In the case of `N#Cc1ccc(C(c2ccc(C#N)cc2)n2cncn2)cc1` [Letrozole], the “combined upward orientation toward moving lines” value [4] is reported as -1.71 and the combined optomotor response [3] is reported as -0.923.
For `CC(C)c1ccc2oc3nc(N)c(C(=O)O)cc3c(=O)c2c1` [Amlexanox], the “combined upward orientation toward moving lines” value [4] was -5.36 and the combined optomotor response [3] was 4.64.
In the case of `Nc1nc(NC2CC2)c2ncn([C@H]3C=C[C@@H](CO)C3)c2n1` [Abacavir hemisulfate], the startle [1] is reported as 6.4 and the combined optomotor response [3] is reported as 4.25.
With `CC#C[C@]1(O)CC[C@H]2[C@@H]3CCC4=CC(=O)CCC4=C3[C@@H](c3ccc(N(C)C)cc3)C[C@@]21C` [Mifepristone] the startle [1] was 0.533 and the combined optomotor response [3] was 8.07.
In the case of `C[C@H]1C[C@@H]2[C@H]([C@@H](O)C[C@@]3(C)[C@H]2CC[C@]3(O)C(=O)CO)[C@@]2(C)C=CC(=O)C=C12` [Methylprednisolone], the startle [1] is reported as 0.408 and the combined optomotor response [3] is reported as 8.85.
`N[C@@H]1[C@H]2CN(c3nc4c(cc3F)c(=O)c(C(=O)O)cn4-c3ccc(F)cc3F)C[C@@H]12` [Trovafloxacin mesylate] was tested, and the 1-h baseline activity [5] was 4.29, the “combined upward orientation toward moving lines” value [4] was -3.7 and the habituation [6] was -4.07.
In the case of `COC(=O)C1=C(C)NC(C)=C(C(=O)OC(C)C)C1c1cccc2nonc12` (configuration not stated) [Isradipine], the startle [1] is reported as -8.8 and the combined optomotor response [3] is reported as -14.7.
With `O=C(Nc1c(Cl)cncc1Cl)c1ccc(OC(F)F)c(OCC2CC2)c1` [Roflumilast] the “combined upward orientation toward moving lines” value [4] was -2.52 and the combined optomotor response [3] was -6.05.
`CN/C(=N\CCSCc1nc[nH]c1C)NC#N` [Cimetidine] was tested, and the “combined upward orientation toward moving lines” value [4] was -0.665 and the combined optomotor response [3] was 0.13.
In the case of `CCN(CC)CCNC(=O)c1c(C)[nH]c(/C=C2\C(=O)Nc3ccc(F)cc32)c1C` [Sunitinib malate], the 1-h baseline activity [5] is reported as -14, the startle [1] is reported as -2.14 and the excitability [2] is reported as 15.8. The combined optomotor response [3] was 2.67.
For `CC(CCc1ccc(O)cc1)NCCc1ccc(O)c(O)c1` (configuration not stated) [Dobutamine hydrochloride], the startle [1] was -0.893 and the combined optomotor response [3] was 1.08.
For `C#C[C@]1(O)CC[C@H]2[C@@H]3CCC4=CC(=O)CC[C@@H]4[C@H]3CC[C@@]21CC` [Levonorgestrel], the “combined upward orientation toward moving lines” value [4] was 5.76 and the combined optomotor response [3] was 6.62.
`CN1CC[C@@H](NC(=O)Nc2ccc(C#N)cc2)C[C@@H]1c1nc2ccccc2[nH]1` was tested, and the 1-h baseline activity [5] was -10, the “combined upward orientation toward moving lines” value [4] was 4.61 and the combined optomotor response [3] was -1.72.
For `NS(=O)(=O)Cc1noc2ccccc12` [Zonisamide], the “combined upward orientation toward moving lines” value [4] was 1.75 and the combined optomotor response [3] was 7.
`COc1ccc(C[C@@H](C)NC[C@H](O)c2ccc(O)c(NC=O)c2)cc1` [Arformoterol tartrate] was tested, and the startle [1] was -8.08, the excitability [2] was 4.62 and the combined optomotor response [3] was -7.68.
In the case of `CCCCC1=NC2(CCCC2)C(=O)N1Cc1ccc(-c2ccccc2-c2nnn[nH]2)cc1` [Irbesartan], the startle [1] is reported as 3.4 and the combined optomotor response [3] is reported as -4.91.
In the case of `CCc1c2c(nc3ccc(OC(=O)N4CCC(N5CCCCC5)CC4)cc13)-c1cc3c(c(=O)n1C2)COC(=O)[C@]3(O)CC`, the startle [1] is reported as 0.964 and the excitability [2] is reported as 8.99.
With `CN(CCOc1ccc(CC2SC(=O)NC2=O)cc1)c1ccccn1` (configuration not stated) [Rosiglitazone] the “combined upward orientation toward moving lines” value [4] was -10.5 and the combined optomotor response [3] was 3.93.
Compound `CC(=O)S[C@@H]1CC2=CC(=O)CC[C@]2(C)[C@H]2CC[C@@]3(C)[C@@H](CC[C@@]34CCC(=O)O4)[C@H]12` [Spironolactone] has a 1-h baseline activity [5] of -0.875, a startle [1] of 2.27 and a combined optomotor response [3] of 0.523.
`COc1cc(Nc2c(C#N)cnc3cc(OCCCN4CCN(C)CC4)c(OC)cc23)c(Cl)cc1Cl` [Bosutinib] was tested, and the “combined upward orientation toward moving lines” value [4] was -2.87 and the combined optomotor response [3] was 0.386.
